PubChem BioAssay (NCATS)
Results filed as inconclusive are left out. Where a call stands in place of a potency, no number is given. The source made the active and inactive calls. Unless noted, the call rests on the fitted dose curve; in most records, active means well fitted curve in the direction sought with a large enough effect; inconclusive means small, poorly fitted or top-dose-only effect, or another doubt; inactive means no such curve, though single readings can be large; an effect the other way counts as inactive or inconclusive.

Key:
[1] = biological target: Lysosomal acid glucosylceramidase (Homo sapiens) (UniProt P04062); test: Glucocerebrosidase-p2 (AID 348; in the data active means potency below about 10 µM; further: potency means the concentration at half of the fitted maximal effect); settings: purified GBA, blue fluorogenic substrate, 40 min
Method in brief: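 Normal human glucocerebrosidase (0.2 nM) with blue fluorogenic substrate (80 uM final) in citrate/phosphate pH 5.9 with 10mM sodium taurocholate, 0.01% tween-20; 40 min RT, NaOH/glycine stop; fluorescence Ex 365/Em 440; AC50 from a titration from 0.6 nM upwards.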

[2] = AP1 Signaling Pathway (AID 357; active means well fitted curve in either direction with a large enough effect, not every such curve was filed as active); settings: ME-180 AP-1-bla reporter, EGF-induced, beta-lactamase ratio, 5 h; at 7.69 µM (top of the series) unless noted
Method in brief: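 AP-1-bla ME-180 cells with beta-lactamase reporter under AP-1 response element, stimulated with EC50 EGF; compounds titrated, 5 hours at 37 degrees Celsius. CCF4 read at 460/530 nm ratio; positive and negative modulators judged by AC50.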

[3] = Stat Signaling Pathway (AID 446; active means well fitted curve in either direction with a large enough effect, not every such curve was filed as active;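 further: ME-180 cervical cancer cells given 40 pM IL-6 alongside compound; SIE-controlled beta-lactamase reporter measured as 460/530 nm FRET emission ratio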); settings: ME-180 (cervical carcinoma) SIE beta-lactamase reporter, IL-6 stimulated, 5 h; at 7.69 µM (top of the series) unless noted
Method in brief: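 Normalization used AC90 stimulation (300 pM IL-6) and AC90 inhibition (125 nM pan-JAK inhibitor at 40 pM IL-6). The underlying signal is SIE-driven beta-lactamase in ME-180 cells after 5 h IL-6 exposure with compound.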

[4] = biological target: 3',5'-cyclic-AMP phosphodiesterase 4B (Homo sapiens) (UniProt Q07343); test: qHTS Assay for Inhibitors of PDE-IV (AID 607; active means well fitted activation curve with a large enough effect in the main read-out, with a control signal flat, not every such curve was filed as active); settings: HEK293 ACTOne CNG channel cells, membrane potential fluorescence; series mostly up to 22.9 µM
Method in brief: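 HEK293 ACTOne cells with CNG channel (1000/well), endogenous PDE4; membrane potential dye, compounds up to 22.9 uM final. Fluorescence Ex 535/Em 590; RO 20-1724 (100 uM final) as reference.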

[5] = qHTS Assay for Lipid Storage Modulators (AID 1519; calls by dose curve); settings: Drosophila S3 cells, BODIPY lipid droplet/cell ratio, laser cytometry, cells loaded with oleic acid; for activity change, negative = inhibition: at 57.5 µM (top of the series)
Method in brief: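 Cells seeded at 5,000 per well were treated with compounds over a concentration series and loaded with oleic acid (400 uM, as added). Lipid droplet fluorescence (488 nm excitation, 500-530 nm channel) was read by laser-scanning cytometry and normalized to 20 uM Triacsin C.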

[6] = Primary qHTS for small molecule stabilizers of the endoplasmic reticulum resident proteome: Secreted ER Calcium Modulated Protein (SERCaMP) assay (AID 1508630); settings: SH-SY5Y GLuc-SERCaMP (Gaussia luciferase released on ER calcium loss) secretion, thapsigargin, luminescence; series mostly up to 38.4 µM
Method in brief: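 The SH-SY5Y reporter protocol was run at 3 concentrations up to 38.3 uM (primary) or 11 concentrations (follow-up): 16 h compound, 100 nM thapsigargin for 4 h, then extracellular luciferase luminescence.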

[7] = biological target: Rap guanine nucleotide exchange factor 3 (Homo sapiens) (UniProt O95398); test: Confirmatory qHTS for antagonist of cAMP-regulated guanine nucleotide exchange factor 3 (EPAC1) (AID 1645880); settings: EPAC1 Rap1B-BODIPY-GDP exchange, fluorescence; series mostly up to 115 µM; further: nearly all actives have a fitted effect of over 55% in size
Method in brief: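 Released BODIPY-GDP fluoresces less than Rap1-bound BODIPY-GDP; the signal is followed at 480/540 nm at 5-min intervals over 30 min, after 5 min at room temperature. Reactions contain 100 nM EPAC1, 250 nM RAP1B-BODIPY-GDP and 50 uM GDP; results are normalized to ATA and DMSO.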

[8] = biological target: Rap guanine nucleotide exchange factor 3 (Homo sapiens) (UniProt O95398); test: Confirmatory qHTS for agonist of cAMP-regulated guanine nucleotide exchange factor 3 (EPAC1) (AID 1645881); settings: EPAC1 Rap1B BODIPY-GDP exchange fluorescence, 100% = cAMP control response; series mostly up to 154 µM;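 further: EPAC1 catalysed release of BODIPY-GDP from Rap1B seen as fluorescence loss; nearly all actives have a fitted effect of over 75% in size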
[9] = biological target: Rap guanine nucleotide exchange factor 4 (Homo sapiens) (UniProt Q8WZA2); test: Confirmatory qHTS for agonist of cAMP-regulated guanine nucleotide exchange factor 4 (EPAC2) (AID 1645884); settings: EPAC2 GEF activity, Rap1B-BODIPY-GDP fluorescence, percent relative to cAMP agonist control; series mostly up to 154 µM;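 further: nucleotide exchange releases bodipy-GDP from Rap1 and this lowers its fluorescence; nearly all actives have a fitted effect of over 65% in size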
[10] = biological target: Rap guanine nucleotide exchange factor 4 (Homo sapiens) (UniProt Q8WZA2); test: Confirmatory qHTS for antagonist of cAMP-regulated guanine nucleotide exchange factor 4 (EPAC2) (AID 1645885); settings: EPAC2 Rap1B-BODIPY-GDP exchange fluorescence, biochemical; series mostly up to 114 µM; further: nearly all actives have a fitted effect of over 25% in size
[11] = NFAT Signaling Pathway (AID 444; active means well fitted curve in either direction with a large enough effect, not every such curve was filed as active;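 further: carbachol stimulus at about its EC50 of 1 µM final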); settings: Jurkat NFAT-bla M1, carbachol, beta-lactamase ratio, 5 h; at 7.69 µM (top of the series) unless noted
Method in brief: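 Jurkat cells carrying an NFAT-driven β-lactamase reporter and co-transfected muscarinic M1 receptor were treated with compound plus carbachol (1 uM final, an EC50 level) for 5 h at 37 °C. CCF4 loading followed for 1 h at RT; 460/530 nm ratio gave %activity.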

[12] = biological target: Glucocorticoid receptor (Homo sapiens) (UniProt P04150); test: GR-GFP Redistribution (AID 450;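 active means compounds whose dose series gives a full or clear partial fitted curve of increased nuclear translocation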; further: potency means the concentration at half of the fitted maximal effect); settings: U2OS GR-GFP nuclear translocation, laser cytometry, 2 h
[13] = biological target: Glucocorticoid receptor (Homo sapiens) (UniProt P04150); test: GR-EFC Redistribution (AID 451; calls by dose curve; further: potency means the concentration at half of the fitted maximal effect); settings: CHO-K1 GR-EFC translocation, beta-gal luminescence, 2 h
Method in brief: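 CHO-K1 cells stably expressing nuclear-localized β-gal enzyme acceptor and GR fused C-terminally to the enzyme donor fragment; ligand-driven nuclear translocation restores β-gal by complementation. Compounds titrated up to 46 uM final, 2 h at 37 °C; luminescence read.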

[14] = biological target: Mitogen-activated protein kinase 10 (Mus musculus) (UniProt Q61831); test: JNK3 AlphaScreen Assay (AID 530; active means well fitted curve in either direction with a large enough effect, not every such curve was filed as active;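 further: kinase came from lysate of stimulated human HepG2 cells; signal reports phosphorylation of biotinylated GST-cJun 1-79 at Ser73 with 10 µM ATP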); settings: JNK3 lysate, c-Jun phosphorylation; series mostly up to 57.1 µM
Method in brief: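 Phosphorylation of biotinylated GST-cJun(1-79) at Ser73 is measured by AlphaScreen proximity luminescence. Enzyme is JNK3 in HepG2 lysates activated with interleukin-1beta and tumor necrosis factor alpha; ATP is 10 uM final.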

[15] = biological target: Dual specificity protein kinase CLK4 (Homo sapiens) (UniProt Q9HAZ1); test: qHTS Assay for Inhibitors of CDC-like Kinase 4 (Kinase-Glo Assay) (AID 1770); settings: recombinant Clk4, Kinase-Glo ATP depletion luminescence; series mostly up to 66.7 µM; further: nearly all actives have a fitted effect of over 65% in size
Method in brief: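 Inhibition was judged from remaining ATP, measured by Ultra-Glo luciferase bioluminescence after Clk4 (25 nM) had acted on RS peptide at 1 uM ATP for 4.5 hours, room temperature.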

[16] = biological target: Dual specificity protein kinase CLK4 (Homo sapiens) (UniProt Q9HAZ1); test: qHTS Assay for Inhibitors of CDC-like Kinase 4 (ADP-Glo Assay) (AID 1771); settings: recombinant CLK4, ADP-Glo luminescence; series mostly up to 80 µM; further: nearly all actives have a fitted effect of over 70% in size
Method in brief: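 Compounds are pin-transferred onto substrate mix (100 uM RS peptide, 1 uM ATP), then 25 nM Clk4 is added. After 1 hr at room temperature, ADP-Glo reagent runs 45 min, detection reagent 30 min, then luminescence is read.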

[17] = biological target: Dual specificity protein kinase CLK4 (Homo sapiens) (UniProt Q9HAZ1); test: qHTS Assay for Inhibitors of CDC-like Kinase 4 (ADP-FP Assay) (AID 1795); settings: Transcreener ADP fluorescence polarization; series mostly up to 50 µM;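 further: recombinant human CLK4 phosphorylating RS repeat peptide at 1 µM ATP; nearly all actives have a fitted effect of over 60% in size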
Method in brief: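 Inhibition of ADP formation by 6.25 nM Clk4 is measured using 1 uM ATP and 100 uM RS repeat peptide over one hour. Produced ADP displaces a fluorescent tracer from antibody, lowering polarization.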

[18] = biological target: Ubiquitin carboxyl-terminal hydrolase 1 (Homo sapiens) (UniProt O94782); test: Inhibitors of USP1/UAF1: Pilot qHTS (AID 504865); settings: purified USP1/UAF1, Ub-rhodamine cleavage fluorescence; series mostly up to 54.9 µM;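 further: rhodamine fluorescence freed from ubiquitin-rhodamine substrate followed over time; top concentration of the series differs between compounds; nearly all actives have a fitted effect of over 35% in size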
Method in brief: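 Kinetic fluorescence assay: 1nM USP1/UAF1, 15 min compound preincubation, then 150nM Ub-Rho; 480/540 nm.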

[19] = biological target: Cytochrome P450 1A2 (Homo sapiens) (UniProt P05177); test: p450-cyp1a2 (AID 410; calls by dose curve; further: potency means the concentration at half of the fitted maximal effect); settings: recombinant CYP1A2, luciferin-ME demethylation, luminescence; series mostly up to 57 µM
Method in brief: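 O-Demethylation of luciferin 6' methyl ether by human CYP1A2 is monitored as luciferase luminescence. Substrate sits at Km (100uM); enzyme is 20nM. Values are scaled to 57 uM furafylline as maximal inhibition.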

[20] = biological target: Cytochrome P450 3A4 (Homo sapiens) (UniProt P08684); test: qHTS Assay for Activators of Cytochrome P450 3A4 (AID 885); settings: recombinant CYP3A4, Luciferin-PPXE luminescence, 60 min; series mostly up to 57.1 µM; further: nearly all actives have a fitted effect of over 65% in size
Method in brief: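 Human CYP3A4 dealkylates Luciferin-PPXE to luciferin, which luciferase detection converts to light. Substrate was at its KM (25uM), buffer 200mM KPO4, reaction 60 min at RT.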

[21] = measured here: cell count channel max response
[22] = measured here: lipid channel max response

Chain of Rap guanine nucleotide exchange factor 4 (Homo sapiens) (Q8WZA2 whole entry, looked up): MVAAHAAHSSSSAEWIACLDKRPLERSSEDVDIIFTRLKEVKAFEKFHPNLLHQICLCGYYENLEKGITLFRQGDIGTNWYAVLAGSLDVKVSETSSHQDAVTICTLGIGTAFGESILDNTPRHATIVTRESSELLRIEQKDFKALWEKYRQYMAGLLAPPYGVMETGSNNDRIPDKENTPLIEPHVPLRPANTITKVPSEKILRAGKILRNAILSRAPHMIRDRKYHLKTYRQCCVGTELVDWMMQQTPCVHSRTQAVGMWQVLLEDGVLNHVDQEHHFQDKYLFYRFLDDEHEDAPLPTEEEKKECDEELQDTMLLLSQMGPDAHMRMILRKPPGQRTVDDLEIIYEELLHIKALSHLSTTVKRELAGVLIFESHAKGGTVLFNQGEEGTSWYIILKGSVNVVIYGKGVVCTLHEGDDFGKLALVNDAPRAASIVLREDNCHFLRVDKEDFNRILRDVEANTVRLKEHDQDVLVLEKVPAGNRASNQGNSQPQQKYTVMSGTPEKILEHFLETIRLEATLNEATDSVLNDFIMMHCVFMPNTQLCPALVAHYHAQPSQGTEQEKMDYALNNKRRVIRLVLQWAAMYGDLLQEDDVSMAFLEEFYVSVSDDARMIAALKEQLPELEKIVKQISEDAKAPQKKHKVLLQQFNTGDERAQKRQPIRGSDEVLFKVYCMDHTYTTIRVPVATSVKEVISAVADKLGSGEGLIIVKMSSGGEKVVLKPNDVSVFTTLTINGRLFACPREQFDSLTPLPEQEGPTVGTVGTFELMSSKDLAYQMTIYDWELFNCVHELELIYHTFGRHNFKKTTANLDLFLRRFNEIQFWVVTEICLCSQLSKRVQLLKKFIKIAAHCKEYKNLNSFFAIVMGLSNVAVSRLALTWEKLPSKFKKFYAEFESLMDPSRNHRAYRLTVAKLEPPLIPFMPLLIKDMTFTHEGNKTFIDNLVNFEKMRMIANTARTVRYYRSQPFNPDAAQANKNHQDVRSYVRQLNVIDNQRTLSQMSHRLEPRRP
Chain of Dual specificity protein kinase CLK4 (Homo sapiens) (Q9HAZ1 whole entry, looked up): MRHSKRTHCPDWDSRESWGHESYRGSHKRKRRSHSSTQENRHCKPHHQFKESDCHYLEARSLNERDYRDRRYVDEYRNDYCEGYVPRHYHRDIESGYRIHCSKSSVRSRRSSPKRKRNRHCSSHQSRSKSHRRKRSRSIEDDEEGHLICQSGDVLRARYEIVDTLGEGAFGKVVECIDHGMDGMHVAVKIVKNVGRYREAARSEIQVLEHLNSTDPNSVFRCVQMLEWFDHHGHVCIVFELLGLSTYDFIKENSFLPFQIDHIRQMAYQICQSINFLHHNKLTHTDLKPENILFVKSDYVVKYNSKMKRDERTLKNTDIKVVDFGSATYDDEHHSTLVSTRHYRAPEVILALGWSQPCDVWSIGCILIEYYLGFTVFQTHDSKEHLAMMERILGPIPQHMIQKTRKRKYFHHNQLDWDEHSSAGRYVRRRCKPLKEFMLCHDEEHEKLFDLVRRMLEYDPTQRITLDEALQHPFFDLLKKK
Chain of Glucocorticoid receptor (Homo sapiens) (P04150 whole entry, looked up, the tested form may be a part): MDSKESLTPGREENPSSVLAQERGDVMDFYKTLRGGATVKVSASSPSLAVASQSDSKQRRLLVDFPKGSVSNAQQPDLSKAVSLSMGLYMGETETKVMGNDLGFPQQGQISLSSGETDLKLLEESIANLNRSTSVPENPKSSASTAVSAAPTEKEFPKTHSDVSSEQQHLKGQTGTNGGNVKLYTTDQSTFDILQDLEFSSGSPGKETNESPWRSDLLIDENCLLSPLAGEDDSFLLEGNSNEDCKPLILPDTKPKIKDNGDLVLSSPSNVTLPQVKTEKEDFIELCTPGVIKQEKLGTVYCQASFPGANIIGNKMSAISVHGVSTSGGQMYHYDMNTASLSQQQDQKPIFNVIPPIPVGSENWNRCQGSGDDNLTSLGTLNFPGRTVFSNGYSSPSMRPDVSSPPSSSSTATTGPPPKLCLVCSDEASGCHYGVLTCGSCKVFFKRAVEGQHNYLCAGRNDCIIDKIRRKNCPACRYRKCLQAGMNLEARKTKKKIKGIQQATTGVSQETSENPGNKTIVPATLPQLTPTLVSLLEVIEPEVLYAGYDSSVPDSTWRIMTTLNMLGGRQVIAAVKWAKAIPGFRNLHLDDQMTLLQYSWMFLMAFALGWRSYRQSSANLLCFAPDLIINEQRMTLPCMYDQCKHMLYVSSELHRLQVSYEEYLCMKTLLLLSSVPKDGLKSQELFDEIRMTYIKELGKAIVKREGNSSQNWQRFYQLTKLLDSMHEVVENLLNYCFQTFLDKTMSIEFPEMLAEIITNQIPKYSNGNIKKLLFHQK
Chain of 3',5'-cyclic-AMP phosphodiesterase 4B (Homo sapiens) (Q07343 whole entry, looked up): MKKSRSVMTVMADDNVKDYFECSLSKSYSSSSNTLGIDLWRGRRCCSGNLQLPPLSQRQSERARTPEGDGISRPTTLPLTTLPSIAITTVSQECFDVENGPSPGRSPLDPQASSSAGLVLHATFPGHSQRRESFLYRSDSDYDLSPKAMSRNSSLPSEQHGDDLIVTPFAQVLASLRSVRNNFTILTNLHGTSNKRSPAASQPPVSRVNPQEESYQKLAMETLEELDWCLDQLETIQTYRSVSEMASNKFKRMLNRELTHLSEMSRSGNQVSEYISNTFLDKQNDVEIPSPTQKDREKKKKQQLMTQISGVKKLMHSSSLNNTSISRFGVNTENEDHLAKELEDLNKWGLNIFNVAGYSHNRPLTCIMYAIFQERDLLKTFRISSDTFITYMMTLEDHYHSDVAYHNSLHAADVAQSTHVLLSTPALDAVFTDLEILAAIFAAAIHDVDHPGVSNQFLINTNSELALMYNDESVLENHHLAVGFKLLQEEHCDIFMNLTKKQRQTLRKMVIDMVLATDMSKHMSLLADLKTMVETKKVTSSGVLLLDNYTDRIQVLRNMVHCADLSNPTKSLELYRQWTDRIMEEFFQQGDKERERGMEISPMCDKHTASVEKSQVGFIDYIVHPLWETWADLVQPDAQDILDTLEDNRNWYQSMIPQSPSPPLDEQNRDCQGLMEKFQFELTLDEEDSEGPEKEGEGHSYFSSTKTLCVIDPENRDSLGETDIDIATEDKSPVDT
Chain of Rap guanine nucleotide exchange factor 3 (Homo sapiens) (O95398 whole entry, looked up): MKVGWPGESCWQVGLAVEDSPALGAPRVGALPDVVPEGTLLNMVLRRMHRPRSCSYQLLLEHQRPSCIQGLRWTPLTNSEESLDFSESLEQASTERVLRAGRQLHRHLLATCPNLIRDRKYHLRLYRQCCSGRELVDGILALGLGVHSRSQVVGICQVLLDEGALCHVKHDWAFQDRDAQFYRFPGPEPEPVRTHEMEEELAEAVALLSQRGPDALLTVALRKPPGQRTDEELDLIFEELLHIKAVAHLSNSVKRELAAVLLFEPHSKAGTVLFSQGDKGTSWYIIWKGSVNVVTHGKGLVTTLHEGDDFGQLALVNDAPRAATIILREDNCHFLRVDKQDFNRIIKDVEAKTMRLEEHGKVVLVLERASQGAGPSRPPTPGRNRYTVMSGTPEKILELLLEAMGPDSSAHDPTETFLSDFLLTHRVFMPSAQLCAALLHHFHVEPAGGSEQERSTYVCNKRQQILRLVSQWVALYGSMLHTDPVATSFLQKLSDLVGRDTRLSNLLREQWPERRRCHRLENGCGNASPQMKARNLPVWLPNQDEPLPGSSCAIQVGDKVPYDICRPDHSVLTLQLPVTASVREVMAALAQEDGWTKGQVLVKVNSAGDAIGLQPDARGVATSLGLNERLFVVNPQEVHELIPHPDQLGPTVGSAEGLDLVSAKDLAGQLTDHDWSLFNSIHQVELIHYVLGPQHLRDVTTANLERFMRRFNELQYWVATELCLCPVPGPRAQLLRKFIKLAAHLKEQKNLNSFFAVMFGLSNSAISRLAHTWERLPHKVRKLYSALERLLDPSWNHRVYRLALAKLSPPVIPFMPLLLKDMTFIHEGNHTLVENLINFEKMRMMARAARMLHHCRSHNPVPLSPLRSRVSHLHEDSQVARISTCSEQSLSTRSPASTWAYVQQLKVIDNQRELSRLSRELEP
Chain of Lysosomal acid glucosylceramidase (Homo sapiens) (P04062 whole entry, looked up): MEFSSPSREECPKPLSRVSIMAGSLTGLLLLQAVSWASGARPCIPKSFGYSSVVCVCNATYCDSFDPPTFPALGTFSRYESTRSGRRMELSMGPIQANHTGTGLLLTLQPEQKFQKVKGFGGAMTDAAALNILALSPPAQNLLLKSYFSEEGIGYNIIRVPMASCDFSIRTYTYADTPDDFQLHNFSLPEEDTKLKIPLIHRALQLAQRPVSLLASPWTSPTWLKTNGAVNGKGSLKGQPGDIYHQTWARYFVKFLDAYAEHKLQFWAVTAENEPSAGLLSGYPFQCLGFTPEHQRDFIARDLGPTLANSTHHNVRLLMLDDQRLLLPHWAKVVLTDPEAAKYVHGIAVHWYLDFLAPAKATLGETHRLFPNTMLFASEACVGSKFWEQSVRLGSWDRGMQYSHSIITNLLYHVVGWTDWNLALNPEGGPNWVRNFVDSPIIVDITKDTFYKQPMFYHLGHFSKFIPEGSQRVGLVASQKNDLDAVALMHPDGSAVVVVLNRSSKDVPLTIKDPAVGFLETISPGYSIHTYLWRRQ
Chain of Cytochrome P450 1A2 (Homo sapiens) (P05177 whole entry, looked up): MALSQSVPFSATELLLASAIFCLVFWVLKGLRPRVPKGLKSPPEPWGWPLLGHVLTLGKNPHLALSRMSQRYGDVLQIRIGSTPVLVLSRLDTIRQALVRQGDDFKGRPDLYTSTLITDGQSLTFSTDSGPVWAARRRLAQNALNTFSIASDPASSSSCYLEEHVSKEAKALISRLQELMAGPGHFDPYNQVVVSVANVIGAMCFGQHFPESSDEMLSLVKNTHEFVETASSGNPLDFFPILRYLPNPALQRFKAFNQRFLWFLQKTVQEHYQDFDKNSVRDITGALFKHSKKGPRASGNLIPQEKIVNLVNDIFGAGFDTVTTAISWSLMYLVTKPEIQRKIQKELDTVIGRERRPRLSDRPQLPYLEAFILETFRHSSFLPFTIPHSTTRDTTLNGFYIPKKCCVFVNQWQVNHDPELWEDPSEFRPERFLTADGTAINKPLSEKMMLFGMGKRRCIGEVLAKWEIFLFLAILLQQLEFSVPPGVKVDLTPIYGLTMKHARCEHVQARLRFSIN

## Cc1noc(C)c1C(=O)N1CCC2(CCN(Cc3ccc(C#N)cc3)CC2)CC1
[1]
  Potency: > 11.4 µM (inactive)
[2]
  activity change, negative = inhibition: 22% (inactive)
[3]
  activity, negative = inhibition: 2.67% (inactive)
[4]
  Potency: inactive
[5]
  activity change, negative = inhibition: -1.31% (inactive)
[5]; [21]
  max response: 9.89%
[5]; [22]
  max response: 10.9%
[6]
  Potency: inactive
[7]
  Potency: inactive
[8]
  outcome: inactive
[9]
  outcome: inactive
[10]
  Potency: inactive

## COc1ccc(-n2c(=O)c(-c3cc(F)cc(F)c3)nc3cnc(N(C)C)nc32)cc1
[1]
  Potency: > 11.4 µM (inactive)
[11]
  activity change, negative = inhibition: 17.5% (inactive)
[12]
  Potency: > 9.22 µM (inactive)
[13]
  Potency: > 46 µM (inactive)
[14]
  outcome: inactive
[4]
  Potency: inactive
[5]
  activity change, negative = inhibition: 5.64% (inactive)
[5]; [21]
  max response: 11.6%
[5]; [22]
  max response: 18.1%
[15]
  Potency: inactive
[16]
  Potency: inactive
[17]
  Potency: inactive
[18]
  Potency: inactive
[6]
  Potency: inactive
[7]
  Potency: inactive
[8]
  outcome: inactive
[9]
  outcome: inactive
[10]
  Potency: inactive

## C/C(Nc1ccc2oc(=O)ccc2c1)=C1/C(=O)CC2[C@@H]1C2(C)C (some centres undefined)
[6]
  Potency: inactive

## O=C(O)c1ccccc1-c1oc2cc(O)ccc2c(=O)c1Oc1ccccc1
[6]
  Potency: inactive

## CC(C)=CCn1cnc2c1c(=O)n(C)c(=O)n2C
[6]
  Potency: inactive

## COCC(=O)N1CCC2(CC1)CCN(C(=O)Nc1cccc(C#N)c1)CC2
[1]
  Potency: > 11.4 µM (inactive)
[2]
  activity change, negative = inhibition: -4.8% (inactive)
[19]
  Potency: inactive
[11]
  activity change, negative = inhibition: -11.9% (inactive)
[3]
  activity, negative = inhibition: -4.23% (inactive)
[13]
  Potency: > 46 µM (inactive)
[14]
  outcome: inactive
[4]
  Potency: inactive
[5]
  activity change, negative = inhibition: 1.13% (inactive)
[5]; [21]
  max response: 4.68%
[5]; [22]
  max response: 4.41%
[6]
  Potency: inactive
[7]
  Potency: inactive
[8]
  outcome: inactive
[9]
  outcome: inactive
[10]
  Potency: inactive

## COc1c2c(cc3c1C(CC(O)C(C)C)N(C)CC3)OCO2 (centres undefined)
[6]
  Potency: inactive

## Cc1cc2c3c(cccc3n1)C(=O)c1ccccc1-2
[6]
  Potency: inactive

## COc1c2c(cc3c1C(c1c(O)c4ccccc4oc1=O)N(C)CC3)OCO2 (centres undefined)
[6]
  Potency: inactive

## COc1ccc([C@H]2O[C@@H](c3ccc(OC)c(OC)c3)[C@H](C)[C@@H]2C)cc1OC
[6]
  Potency: inactive

## COCCn1c(=O)c(CCc2ccccc2)nc2cnc(Nc3cccc(OC)c3)nc21
[1]
  Potency: > 11.4 µM (inactive)
[2]
  activity change, negative = inhibition: 13.2% (inactive)
[11]
  activity change, negative = inhibition: 5.55% (inactive)
[3]
  activity, negative = inhibition: 0.869% (inactive)
[12]
  Potency: > 9.22 µM (inactive)
[13]
  Potency: > 46 µM (inactive)
[14]
  outcome: inactive
[5]
  activity change, negative = inhibition: -3.18% (inactive)
[5]; [21]
  max response: 22%
[5]; [22]
  max response: 18.9%
[6]
  Potency: inactive
[7]
  Potency: inactive
[8]
  outcome: inactive
[9]
  outcome: inactive
[10]
  Potency: inactive

## C=C1CCC2[C@](C)(CO)[C@H](O)CC[C@@]2(C)[C@@H]1C/C=C1/C(=O)OC[C@H]1O (some centres undefined)
[6]
  Potency: inactive

## O=C(Oc1ccccc1)N1CCC2(CCCN(c3ccccc3)C2)CC1
[1]
  Potency: > 11.4 µM (inactive)
[2]
  activity change, negative = inhibition: 8.28% (inactive)
[19]
  Potency: 15.8 µM (active)
[3]
  activity, negative = inhibition: 8.61% (inactive)
[13]
  Potency: > 46 µM (inactive)
[14]
  outcome: inactive
[20]
  Potency: inactive
[5]
  activity change, negative = inhibition: -26.4% (inactive)
[5]; [21]
  max response: 17%
[5]; [22]
  max response: -12.6%
[6]
  Potency: inactive
[7]
  Potency: inactive
[8]
  outcome: inactive
[9]
  outcome: inactive
[10]
  Potency: inactive
